# From the supplement of paper PMC11417369
# ± gives the standard deviation of the averaged measurements. Whole data set: some 25,000 sequences, median “ln(normalized median fluorescence intensity)” near 7.9, cut for the highest 2% near 11. This is one part of a sample in which the highest values are shown more often than they occur.
# Test system: PfAP2-I AP2 domain 3 (GST-tagged)
# Assay: gcPBM binding intensity (ln(normalized median fluorescence intensity)); higher = stronger DNA binding
# In short: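 GST-tagged P. falciparum DNA-binding domains produced in E. coli were incubated for 1 h on an Agilent 4 × 180k array of primer-extended double-stranded 36-bp intergenic genomic probes with negative controls. Binding intensity is the highest Masliner-normalised natural-log median intensity across replicate spots of either probe orientation, with bound protein detected by Alexa488 anti-GST antibody at 488 nm.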
row,Sequence,gcPBM binding intensity (ln)
1,AATAACAAAATATTAACACACATAACATATTATAAA [CACACA_site2803],7.55 ± 0.47
2,ATAAATATTATTTTACGTACATATTTATGAAGTATT [XGTACX_site8746],7.92 ± 0.29
3,CATATGATATGTTATACACACACGTATATATGAATT [CACACA_site3446],8.03 ± 0.21
4,TGGTTATTTATCTTTATTATAAATATTTACAAATAA [CACACA_negctrl_site1773],7.61 ± 0.38
5,TATAAGTTGATATATACACACATATATAAATATGTA [CACACA_site7526],7.4 ± 0.4
6,AACAAACAAATAGTTTATTTTGATTTTTTTAAAAAT [CACACA_negctrl_site693],7.36 ± 0.65
7,ATATATATATATAATGCACACATTATAAATTATGTA [CACACA_site5802],11.1 ± 0.26
8,ATATATTATAGAGGTGTGCACTACATACATTATAAT [GTGCAC_site9991],10.9 ± 0.4
9,TATATATATATATATGTGCACTGGACATATTTTTAT [GTGCAC_site9721],10.09 ± 0.099
10,AATTGAAAAATCAGCACACACACAAATACATACATA [CACACA_site3232],8.09 ± 0.4
11,AAGTTTAAAATCTTTGCACACATATAAATAAATATA [CACACA_site2554],8.94 ± 0.12
12,TATTCGTGCAATAGTAGTACACTTATAAATTATTCT [XGTACX_site4899],10.7 ± 0.61
13,TTTGTTCATATTATTGTGCACTTAAACGTAACAAAA [GTGCAC_site9505],11.3 ± 0.39
14,TTTCAATTTATCAGTGTGCACAAAAATAAAATAAAA,10.88 ± 0.028
15,GATAATGAATGATGCACACTAAAAATATTCTACAAC [CACACA_site3622],8.66 ± 0.16
16,TGTGCACATAATTAGTGTACATTTTTTATTTAGACA [XGTACX_site317],10.3 ± 0.88
17,CTTATATTAATTATTACACACATATTTATAAATGCA [CACACA_site6501],8.07 ± 0.47
18,TTTTTTTTATGTATCACACATAATTTTTTATTATGA [CACACA_site5534],7.63 ± 0.68
19,CAACCATTTGTAGGTAAACACACATTATTATTAATA [CACACA_site8842],7.47 ± 0.46
20,TATTAAATATATATTACATGCAAAAAAAAAAAACAA [TGCATGCA_site705],7.97 ± 0.52

row,Sequence,gcPBM binding intensity (ln)
1,AAAAAAAAAAAAAGGTGTACATGCAAAATAAATTCT [XGTACX_site4592],8.56 ± 0.35
2,ATATATATTTTTTAAACACACACATAAATATTTGTG [CACACA_site8936],7.97 ± 0.38
3,CAATATTATTATATTTGTACACATGCGTATTTTTTA [XGTACX_site4154],7.74 ± 0.47
4,ATTAAAAAAAAAAGTATACACACTTCTTAATGTCAA [CACACA_site1244],7.39 ± 0.47
5,AACTTTTTTATATGCACACATAAACAAGGATATATA [CACACA_site2874],10.1 ± 0.49
6,TGTATGTTTGGGTGCACACATAAATATTATATATAG [CACACA_site3397],10.5 ± 0.57
7,AATATATAATATATATGTACTTATATATAAAAGATA [XGTACX_site7635],7.8 ± 0.21
8,ATAAATAAAAATACATGAACAGGTCAGGTTATTTTT [CACACA_negctrl_site1007],7.29 ± 0.61
9,AAAAAATTAACGAGTGCACACATATTTAGATAAAAT [CACACA_site8958],9.86 ± 0.18
10,TTTGAAATATATTTAGTGCATATATATTGATTATAA [GTGCAC_site9604],10.4 ± 0.34
11,ATTATTCATTTATGTAGTACATTTTAATACATTTAA [XGTACX_site3599],7.75 ± 0.6
12,AAAAATGGAATTATCTGTACATATATAGTTTTTAAA [XGTACX_site5580],7.44 ± 0.33
13,TTTTATGTTCTTAATGCACACTTATAAGTATCTTAT [CACACA_site4895],11.4 ± 0.72
14,TCTATGAATTAATATGCATGTAACGTATTTATACTT [TGCATGCA_site669],7.67 ± 0.83
15,TCGAACATTAACATAACACACATATATATATATATA [CACACA_site2900],9.27 ± 0.29
16,AGATATTTATTGAGTGCATGTTATAAAGGGAAAAAA [TGCATGCA_site88],9.04 ± 0.17
17,TATATTTAGAGAGAGACACACAAAGGGACTTACACA [CACACA_site2545],7.82 ± 0.71
18,GAAATAATTCGATGTGCATGTAACGTTTCCCCAAAG [TGCATGCA_site122],8.58 ± 0.54
19,GATATAGATATTAATTGTACATATTATTTATTGTTA [XGTACX_site846],7.62 ± 0.36
20,TTTTTTTGTTGTTGTTGTACGATATTTTCCTTATCA [XGTACX_site2375],7.93 ± 0.54

row,Sequence,gcPBM binding intensity (ln)
1,GGAAGCTAATTACACACATGCATATTTTTTTTTCAA [TGCATGCA_site548],8.16 ± 0.83
2,CCTTTTGGATGAAAGTGTACAGGTGAGAAAAATTCC [XGTACX_site3358],8.07 ± 0.54
3,TTTTGTTATAAATAATGTACATATTTATTTAAAATT [XGTACX_site6610],7.69 ± 0.38
4,TATAATAACAATTTAGTGCATATAATAATATTTTAT,10 ± 0.19
5,AACTAATAGTATATTACATGCAAAAGTAAAAGTAAA [TGCATGCA_site411],8.02 ± 0.78
6,AATAAGTAACAAAATACACACATATAGGTAATTATA [CACACA_site6949],7.62 ± 0.59
7,ATATGTAGAAGTAATGCACACATATGTATATATATA [CACACA_site8796],10.8 ± 0.48
8,TTTATAAAGGGAAAGGTGCAAAAGGTGAAAGTTTTA,10.9 ± 0.44
9,ACATAAATATATGACACACACACATATTATATATAT [CACACA_site3065],8.36 ± 0.52
10,ATATATTTGATAAGAGTGCACAAATACATACATACA [GTGCAC_site9704],10.94 ± 0.071
11,CAATGCAAGGCTTAAAAAAATGGGCATATTATATAT [GTGCAC_negctrl_site304],7.79 ± 0.83
12,TATATTAACAAAATGGTGCAATAATTTCTATATTGT [GTGCAC_site9430],11.2 ± 0.54
13,ATTTTTAATATTATTACACACACTAATAAAAAAAAA [CACACA_site8265],7.96 ± 0.27
14,CATAAAAATGGATACACACACATAATATATATATAT [CACACA_site3619],9.08 ± 0.11
15,TTTGGAATATTAATTGTGCACTTAAAAAGTTAATTA,11 ± 0.35
16,ATATATAACGTGCACACACACATTTACGTATGAATA [CACACA_site6948],10.975 ± 0.007
17,AGGAAAATTTTATTTGCACACATTATTACGTCTAAA [CACACA_site2337],9.9 ± 0.4
18,TGGTATATTATTTTTTGTACACATAAATGAAACATT [XGTACX_site5345],8.04 ± 0.22
19,TTGTATTAAAATCAAGTGCATATAATTTAAGTTCAT [GTGCAC_site9495],9.54 ± 0.042
